Cycloheximide cs: counter-screen hit for Shiga toxin inhibitors, cycloheximide | cell reporter, cycloheximide protein synthesis inhibition counterscreen | 12% of 300,000 active | max response, %; in the data active means max response mostly above about 13%, no sharp cut-off; inactive means mostly below about 14%; further: read at 38.3 µM for the half of the compounds with a filed dose
Shiga toxin inh: blocks Shiga toxin action in Vero cells; Vero cells, Shiga toxin protein synthesis inhibition reporter; inhibition, % at 38.7 µM; 9.2% of 290,000 active; in the data active means inhibition mostly above about 28%, no sharp cut-off; inactive means mostly below about 43%
Pf growth 48h: inhibits P. falciparum growth in the first generation, 48 h; P. falciparum luciferase growth in erythrocytes, 48 h; Potency, µM (doses to about 28.7 µM), hits mostly inhibitors; 5.9% of 310,000 active; AID 504832
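Erythrocytes infected with P. falciparum carrying an integrated firefly luciferase reporter (2% hematocrit, 0.1% parasitemia final) were exposed to compounds in RPMI 1640 with 0.5% Albumax at 37 C, 5% CO2. Growth inhibition was scored as reduced luminescence.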
Pf growth 96h: P. falciparum growth inhibition at 96 hours; P. falciparum luciferase reporter growth, 96 h; Potency, µM (highest dose often 28.7 µM), hits mostly inhibitors; 6.9% of 320,000 active; AID 504834
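Erythrocytes infected with luciferase-expressing P. falciparum were dispensed at 2% hematocrit and 0.05% parasitemia (final), then incubated with compounds 96 hours at 37 C in 5% CO2. Luminescence after detection reagent addition reported growth.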
Of the large screens only hits and unclear results are named; the others gave an inactive call. An excerpt weighted towards active compounds, which were near 21% of everything screened. Unless noted, the call rests on the fitted dose curve; in most records, active means well fitted inhibition curve with a large enough effect; inconclusive means small, poorly fitted or top-dose-only effect, or another doubt; inactive means no such curve, though single readings can be large or run the other way.

CC(C)[C@H](NC(=O)[C@H](Cc1ccccc1)n1c(=O)[nH]c2ccccc2c1=O)C(=O)N1CCC[C@@H]1C(=O)O	none
COc1ccc(-c2cc(C(=O)Nc3ccccc3F)on2)cc1	Cycloheximide cs 33, Shiga toxin inh 80
COc1ccccc1OCC(=O)NCCC1=CCCCC1	none
CCOc1ccc(S(=O)(=O)Nc2nc3ccc(OC)cc3s2)cc1	none (no result: Pf growth 48h)
Cc1cc(C(=O)CN2C(=O)C3CC=CCC3C2=O)c(C)n1-c1ccccc1 (stereo not given)	Cycloheximide cs 57.8, Shiga toxin inh 111.4
COc1ccc(-c2cc(C(=O)NCc3cccs3)no2)cc1	Cycloheximide cs 23, Shiga toxin inh 60
CCOC(=O)c1sc(NC(=O)CC)nc1C	none
CC1=NN(c2ccccc2)C(=O)/C1=C\c1cn(C)c2ccccc12	Pf growth 48h inconclusive, Pf growth 96h inconclusive
Cn1ncc([N+](=O)[O-])c1C(=O)Nc1ccc(-c2ccccc2)cc1	Cycloheximide cs 13 (no result: Shiga toxin inh)
CCC(=O)Nc1cccc(NC(=O)c2cccc([N+](=O)[O-])c2)c1	none
COc1cc(C)ccc1OCc1cc(C(=O)NCCN2CCCC(O)C2)no1 (stereo not given)	Pf growth 96h inconclusive
CCCC1=NN(c2ccc([N+](=O)[O-])cc2)C(=O)/C1=C/N(C)C	Cycloheximide cs 19.8
O=C(Nc1nc2c(s1)CN(Cc1ccccc1)CC2)c1c(F)cccc1F	Cycloheximide cs 30.5, Shiga toxin inh 41.9
O=C(CCC(=O)c1ccccc1)Nc1ccccc1OC(F)F	none
O=C(Oc1ccc([N+](=O)[O-])cc1)c1cccnc1	Pf growth 96h inconclusive
Oc1oc(-c2ccccc2)nc1/C=N/c1nccs1	Cycloheximide cs 33, Shiga toxin inh active
CCCNC(=O)c1nnsc1Sc1ccc(Cl)cc1	Cycloheximide cs 23, Shiga toxin inh 87
CCCCCCOc1ccc(/C(N)=N/O)cc1	Cycloheximide cs 44.1, Shiga toxin inh 61.4
COCCN(C(=O)C1CCN(C(=O)c2ccccc2C)CC1)c1c(N)n(CC(C)C)c(=O)[nH]c1=O	none (no result: Cycloheximide cs, Shiga toxin inh)
O=C(c1cccc(Cl)c1)N1CCN(CCCc2ccccc2)CC1	none (no result: Pf growth 48h)
Cc1ccc(S(=O)(=O)Nc2ccccc2C(=O)Nc2nc(-c3ccc(F)cc3)cs2)cc1	Pf growth 48h 13µM, Pf growth 96h inconclusive
Cc1cc(=O)n2nc(N3CCC(C(=O)NCc4cccc(Cl)c4)CC3)sc2n1	Pf growth 48h inconclusive
CSc1nc(N2CCOCC2)nc2ccc(C)cc12	none (no result: Cycloheximide cs, Shiga toxin inh)
Cc1ccc(-c2cc(C(=O)NCCN3CCOCC3)c3ccccc3n2)o1	Pf growth 96h inconclusive
CCN(CC(=O)Nc1ccc(NC(C)=O)cc1)C(=O)CN1C(=O)C2CCCCC2C1=O (stereo not given)	Pf growth 96h inconclusive (no result: Cycloheximide cs, Shiga toxin inh)
COc1ccc(Cc2nnc(SCC(=O)Nc3ccc(N4CCOCC4)cc3)o2)cc1	none
COc1ccc(/C=N/NC(=O)CNC(=O)c2ccncc2)cc1OC	Pf growth 96h inconclusive
O=[N+]([O-])c1ccccc1/C=C/CN1CCN(Cc2ccc3c(c2)OCO3)CC1	Pf growth 48h inconclusive
CCOC(=O)C1=C(c2ccccc2)N=c2s/c(=C\c3ccc(O)cc3)c(=O)n2C1c1cccs1 (stereo not given)	Pf growth 48h 2.9µM, Pf growth 96h 2.6µM
CC(C)OCCCNC(=O)c1ccc2c(c1)S(=O)(=O)c1ccccc1C2=O	Pf growth 96h 9.28µM
COc1cc(C(c2c(C(=O)O)[nH]c3ccccc23)c2c(C(=O)O)[nH]c3ccccc23)ccc1OCc1ccccc1	Pf growth 96h 13µM (no result: Shiga toxin inh)
CCSc1ccccc1-c1nc(-c2ccncc2)no1	Cycloheximide cs 26, Pf growth 48h inconclusive
Cc1cccc(C)c1OCC(=O)Nc1cccc(C(=O)O)c1	Cycloheximide cs 41, Shiga toxin inh 92
COC(=O)[C@@]1(Cc2ccc(F)cc2)[C@@H]2[C@@H](CC(=O)[C@H]2CC(=O)C(=O)N(C)C)CN1C(=O)c1ccccc1	Pf growth 96h 9.3µM
N/C(=N\NC(=O)Nc1ccccc1)c1ccccn1	Cycloheximide cs 44.6, Shiga toxin inh 57.2
CCCOC(=O)c1ccc(Oc2c(-c3ccc(OCC)cc3O)n[nH]c2C)cc1	Pf growth 48h 5.22µM
O=Cc1ccc(OC(=O)CCCCC(=O)Oc2ccc(C=O)cc2)cc1	Pf growth 48h inconclusive, Pf growth 96h 0.0033µM
COc1ccc(OC)c(CN2CCN(Cc3cccc4ccccc34)CC2)c1	Pf growth 48h inconclusive
CC1CCCCC1NC(=O)CN1C(=O)CSc2cc(S(=O)(=O)N3CCCCCC3)ccc21 (stereo not given)	Pf growth 48h inconclusive, Pf growth 96h inconclusive
O=C(O)C1C2C=CC(C2)C1C(=O)NCc1ccc(Cl)c(Cl)c1 (stereo not given)	none
N#Cc1nc(-c2ccc(Cl)cc2)oc1NCc1cccc2c1OCO2	Pf growth 96h inconclusive
Cc1ccc(C(=O)Nc2sc(C)c(-c3ccccc3)c2C(N)=O)cc1[N+](=O)[O-]	Cycloheximide cs 62, Shiga toxin inh 127
CCN(C(=O)COC(=O)CNC(=O)c1sc2ccccc2c1Cl)C1CCCCC1	none (no result: Cycloheximide cs, Shiga toxin inh)
NNC(=O)CSc1c(-c2ccccc2)c2cc(Cl)ccc2[nH]c1=O	Pf growth 48h inconclusive, Pf growth 96h 13.1µM
Cc1cc(C(=O)CSc2nnnn2C)c(C)n1C1CC1	Cycloheximide cs 56, Shiga toxin inh 151
O=C(N/N=C\c1cn[nH]c1-c1ccccc1)c1cccs1	Cycloheximide cs 40, Shiga toxin inh active
Cc1nn2c(-c3ccc(S(=O)(=O)N4CCN(C)CC4)o3)nnc2c2ccccc12	Pf growth 48h inconclusive
CN1CCN(c2nc3c(c(=O)[nH]c(=O)n3C)n2CC(N)=O)CC1	Pf growth 48h inconclusive, Pf growth 96h 13.1µM
NC(=O)c1ccc(N=Nc2c(O)c3ccccc3[nH]c2=O)cc1	Pf growth 48h 2.62µM, Pf growth 96h 1.47µM
COc1cccc(/C=N/NC(=S)NCCc2ccccc2)c1OC	none
CCN(CC(=O)Nc1ccc(NC(C)=O)cc1)C(=O)/C=C/c1ccc([N+](=O)[O-])cc1	Pf growth 48h inconclusive (no result: Cycloheximide cs, Shiga toxin inh)
Cc1nc(-c2cc(-c3nc(-c4ccc(C(C)(C)C)cc4)no3)no2)cs1	none
Cc1ccc2[nH]c3c(NCc4ccccc4)ncnc3c2c1	Cycloheximide cs 39, Shiga toxin inh 80, Pf growth 48h inconclusive, Pf growth 96h inconclusive
COc1ccccc1NC(=O)/C=C/c1ccc(OC)c(S(=O)(=O)N2CCOCC2)c1	Pf growth 48h 13.1µM
COC(=O)c1cc(NC(=O)c2cccs2)ccc1N1CCOCC1	Pf growth 96h inconclusive
CCOc1cc(CNc2ccc(OC)cc2)cc(Br)c1OCC(=O)NC(C)(C)C	Pf growth 48h inconclusive, Pf growth 96h 9.28µM
COCCN(C(=O)COC(=O)Cc1cccc(OC)c1)c1c(N)n(CC(C)C)c(=O)[nH]c1=O	none (no result: Cycloheximide cs, Shiga toxin inh)
O=C(NNC(=S)NC(=O)c1cccnc1)c1ccccc1	Pf growth 48h inconclusive, Pf growth 96h inconclusive
COc1c(OC(C)=O)ccc(/C=C/c2ccc3cccc(OC)c3n2)c1[N+](=O)[O-]	Cycloheximide cs 21.8, Shiga toxin inh 41.3, Pf growth 48h inconclusive, Pf growth 96h inconclusive
CCSc1nc2sc3c(c2c(=O)[nH]1)CC(C)(CC)OC3 (stereo not given)	Pf growth 48h inconclusive
C/C(=N/NS(=O)(=O)c1ccc(F)cc1)c1ccc(NC(=O)c2ccc(C)o2)cc1	Cycloheximide cs 34.7 (no result: Pf growth 48h)
O=C(Cc1ccccc1F)Nc1ccc(SC(F)F)cc1	Cycloheximide cs 91, Shiga toxin inh 57
CCOC(=O)N1CCN(C(=O)c2c(N)no[n+]2[O-])CC1	none
Cc1sc(NC(=S)Nc2ccc(F)cc2)c(C(N)=O)c1C	none
O=C(Cc1nnc(NC(=O)c2cccc([N+](=O)[O-])c2)s1)NCc1ccccc1	none
CN(CC(=O)Nc1ccc(F)cc1)CC(=O)N1CCCCCC1	Pf growth 96h inconclusive (no result: Cycloheximide cs, Shiga toxin inh)
COc1ccc(Nc2ncnc3nc[nH]c23)cc1OC	none

Compound activity (PubChem BioAssay)
